“And” between values parts separate entries of the source, which are not always exact repeats. Equal values may be shown once. Where a structure was tested more than once in an assay, its records may differ in their call. The source made the active and inactive calls.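 Rule for the calls, unless noted: active = mean z-score across replicates of 1.96 or higher in either the MELAS or the Rieske mutant cell line; inactive = the rest.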
Legend:
[1] = Wnt pathway potentiators raising nuclear beta-catenin – imaging, WNT3A-conditioned medium, mouse C2C12, NPC library, primary screen (AID 1117326; in the data active = nuclear beta-catenin stimulation mostly above about 4.2%, no sharp cut-off; inactive = mostly below about 10%); settings: stronger effect = higher value
[2] = stimulators of insulin release from INS-1E, primary screen, cell-based, 5 mM glucose, NPC library (AID 1117329;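 active = compound raises insulin release from rat beta cells at 5 mM glucose, no numeric limit stated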); settings: rat INS-1E insulin secretion, at 10 µM, stronger effect = higher value
[3] = growth inhibition of GSK3B-pretreated HCT116 cells – cell-based, CellTiter-Glo, 0.2 to 20 µM (AID 1117336;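 active = compounds lowering colon cancer cell viability after pretreatment blocking the GSK3B kinase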); settings: HCT116 viability after GSK3B inhibitor, at 20 µM, stronger effect = higher value
[4] = inhibition of endothelial tube formation, primary screen, imaging, VEGF stimulated, CD31 staining, tube area, NPC library (AID 1117340;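 active = compound that reduces growth-factor-driven endothelial tube area in a mixed cell culture, no cutoff stated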); settings: VEGF-stimulated ADSC/ECFC co-culture, at 10 µM, stronger effect = higher value
[5] = GLP1 release stimulators, primary, NCI-H716, NPC library (AID 1117341;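 active = compound raises GLP1 secretion from the human gut endocrine cells, with no numeric limit stated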); settings: NCI-H716 cells, at 10 µM, stronger effect = higher value
[6] = HCT116 colon cancer cell growth inhibition, primary screen, CellTiter-Glo luminescence, NPC library (AID 1117342;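 active = compounds that lower survival of HCT116 colon cancer cells in the luminescence readout, no numeric limit stated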); settings: at 20 µM (top of the series)
[7] = reduced SW480 viability measured with CellTiter-Glo, NPC library, primary (AID 1117343;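 active = compounds that lower viability of the colon cancer cells in the luminescence readout, with no numeric limit stated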); settings: CellTiter-Glo luminescence; at 20 µM (top of the series)
[8] = NPC library primary testing for decreased DLD-1 cell viability via CellTiter-Glo (AID 1117346;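 active = compounds that lower survival of DLD-1 colon cancer cells in the luminescence readout, no cutoff given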); settings: DLD-1 viability, CellTiter-Glo luminescence; at 20 µM (top of the series)
[9] = target: 6-phosphogluconate dehydrogenase, decarboxylating (Homo sapiens) (UniProt P52209); assay: inhibition of human phosphogluconate dehydrogenase – biochemical, recombinant enzyme, NADPH absorbance, primary screen (AID 1159550;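 active = at least 20% inhibition of 6-phosphogluconate dehydrogenase activity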); settings: recombinant 6PGD, NADPH absorbance 341 nm; at 10 µM; stronger effect = higher value
[10] = EMT-state selective cytotoxicity in co-culture – imaging, PC-3E GFP, TEM4-18 mCherry, primary screen (AID 1345086;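 active = compounds killing one labelled cell type while sparing the other, by normalised counts and ratio limits, not self-fluorescent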;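 for all read-outs here: cells exposed to compound for 72 h before imaging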;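 for red/green cell ratio (normalised): normalised mesenchymal count divided by normalised epithelial count so high means epithelial killing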); settings: PC-3E GFP / TEM4-18 mCherry co-culture, imaging cell counts, at 1 µM; for red/green cell ratio (normalised): actives lie on both sides, counts scaled to control wells, 1 = unselective
[11] = viability loss with induced miR-34 in A549 – imaging, A549 dox-inducible miR-34, nuclei and caspase counts, primary screen (AID 1347080;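 active = compounds whose cell count with miR-34 switched on is under 0.7 times the count with it off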); settings: A549 miR-34 inducible, Hoechst nuclei count, 48 h
[12] = MELAS cybrid and Rieske KO viability enhancers – cell-based, MELAS cybrids, Rieske KO mouse fibroblasts, CellTiter-Glo, primary screen (AID 1508586); settings: low glucose;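 note: z relative to plate mean and SD of compound and empty wells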
[13] = target: NAD(+) hydrolase SARM1 (Homo sapiens) (UniProt Q6SZW1); assay: blocking NAD cleavage by SARM1 SAM-TIR – cell lysate, NAD-Glo luminescence (AID 1508614;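 active = compound whose remaining NAD level is above about 45 nM, limit read from the data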;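 note: higher remaining NAD means stronger inhibition of SARM1 NADase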); settings: SAM-TIR HEK293T lysate NADase, at 1 µM, stronger effect = higher value
[14] = modulation of C. elegans fzo-1 (AID 1259413; call rule not given here;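 note: fzo-1 mutant C. elegans worms in liquid wells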); settings: C. elegans fzo-1 modulator screen, mean read-out; stronger effect = higher value
[15] = target: Mitogen-activated protein kinase 7 (Homo sapiens) (UniProt Q13164); assay: Gal4-ERK5 driven luciferase induction – cell-based, HTS, primary screen (AID 1508626;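 active = luciferase signal above three times the same-plate solvent-only control wells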;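 note: luciferase driven by Gal4-ERK5 fusion binding five Gal4 sites before minimal TATA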); settings: HeLa Gal4-ERK5 transactivation, 18 h, at 5 µM, stronger effect = higher value
F380Y = assay: BK channel mutant inhibitors and activators – cell-based, U2OS BacMam, thallium flux, beta subunits, selectivity assay, profiling panel (AID 1259406;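 active = thallium flux through the channel raised or lowered by more than 3 SD from vehicle-only wells, actives on both sides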;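 note: initial slope of Thallos dye fluorescence rise after thallium is added; log ratio against the mean of 0.3% DMSO vehicle wells on the same plate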); settings: U2OS BacMam BK variants, at 30 µM
F380Y/beta1 = assay: as above; settings: U2OS BacMam BK variants, at 30 µM
F380Y/beta2Delta = assay: as above; settings: U2OS BacMam BK variants, at 30 µM
[16] = measured here: epithelial PC-3E GFP cell survival
[17] = measured here: mesenchymal TEM4-18 mCherry cell survival
[18] = MELAS cybrid survival, CellTiter-Glo 48 h, stronger effect = higher value
[19] = Rieske KO mouse fibroblast survival, CellTiter-Glo 72 h

Mitogen-activated protein kinase 7 (Homo sapiens), sequence (Q13164 whole entry, looked up, the tested form may be a part): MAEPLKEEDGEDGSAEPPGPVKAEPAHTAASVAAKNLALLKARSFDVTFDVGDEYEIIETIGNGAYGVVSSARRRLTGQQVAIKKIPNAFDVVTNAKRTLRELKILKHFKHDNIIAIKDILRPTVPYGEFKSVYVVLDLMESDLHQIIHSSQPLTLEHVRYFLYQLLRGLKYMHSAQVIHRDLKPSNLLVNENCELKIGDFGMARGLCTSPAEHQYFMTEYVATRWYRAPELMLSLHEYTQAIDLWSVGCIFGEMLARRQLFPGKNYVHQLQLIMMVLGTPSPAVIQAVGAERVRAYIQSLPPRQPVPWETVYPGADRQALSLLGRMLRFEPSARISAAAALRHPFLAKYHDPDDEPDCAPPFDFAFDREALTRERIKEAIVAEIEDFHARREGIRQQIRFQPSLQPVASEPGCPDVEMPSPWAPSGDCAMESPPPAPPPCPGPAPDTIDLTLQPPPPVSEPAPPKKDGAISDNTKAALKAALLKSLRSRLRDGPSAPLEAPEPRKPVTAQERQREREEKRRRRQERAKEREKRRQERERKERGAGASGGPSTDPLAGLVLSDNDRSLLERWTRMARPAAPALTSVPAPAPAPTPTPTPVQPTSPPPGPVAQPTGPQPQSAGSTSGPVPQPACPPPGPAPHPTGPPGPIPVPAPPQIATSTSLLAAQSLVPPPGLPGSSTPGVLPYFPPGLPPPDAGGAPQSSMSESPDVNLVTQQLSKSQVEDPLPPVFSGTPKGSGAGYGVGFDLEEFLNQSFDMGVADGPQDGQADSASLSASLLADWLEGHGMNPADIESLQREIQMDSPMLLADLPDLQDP
6-phosphogluconate dehydrogenase, decarboxylating (Homo sapiens), sequence (P52209 whole entry, looked up): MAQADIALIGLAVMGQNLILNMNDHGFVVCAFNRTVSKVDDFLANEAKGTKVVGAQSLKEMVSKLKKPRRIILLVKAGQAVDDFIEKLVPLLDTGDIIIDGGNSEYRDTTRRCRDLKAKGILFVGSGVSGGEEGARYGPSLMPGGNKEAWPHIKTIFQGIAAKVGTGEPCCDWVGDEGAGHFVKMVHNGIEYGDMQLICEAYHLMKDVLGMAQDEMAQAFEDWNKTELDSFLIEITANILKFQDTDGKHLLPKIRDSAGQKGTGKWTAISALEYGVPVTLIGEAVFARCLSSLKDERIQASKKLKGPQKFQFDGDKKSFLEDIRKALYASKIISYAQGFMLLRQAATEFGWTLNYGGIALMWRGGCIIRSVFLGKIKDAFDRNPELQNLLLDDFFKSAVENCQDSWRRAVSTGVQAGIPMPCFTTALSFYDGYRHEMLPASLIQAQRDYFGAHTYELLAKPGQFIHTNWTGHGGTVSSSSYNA
NAD(+) hydrolase SARM1 (Homo sapiens), sequence (Q6SZW1 whole entry, looked up): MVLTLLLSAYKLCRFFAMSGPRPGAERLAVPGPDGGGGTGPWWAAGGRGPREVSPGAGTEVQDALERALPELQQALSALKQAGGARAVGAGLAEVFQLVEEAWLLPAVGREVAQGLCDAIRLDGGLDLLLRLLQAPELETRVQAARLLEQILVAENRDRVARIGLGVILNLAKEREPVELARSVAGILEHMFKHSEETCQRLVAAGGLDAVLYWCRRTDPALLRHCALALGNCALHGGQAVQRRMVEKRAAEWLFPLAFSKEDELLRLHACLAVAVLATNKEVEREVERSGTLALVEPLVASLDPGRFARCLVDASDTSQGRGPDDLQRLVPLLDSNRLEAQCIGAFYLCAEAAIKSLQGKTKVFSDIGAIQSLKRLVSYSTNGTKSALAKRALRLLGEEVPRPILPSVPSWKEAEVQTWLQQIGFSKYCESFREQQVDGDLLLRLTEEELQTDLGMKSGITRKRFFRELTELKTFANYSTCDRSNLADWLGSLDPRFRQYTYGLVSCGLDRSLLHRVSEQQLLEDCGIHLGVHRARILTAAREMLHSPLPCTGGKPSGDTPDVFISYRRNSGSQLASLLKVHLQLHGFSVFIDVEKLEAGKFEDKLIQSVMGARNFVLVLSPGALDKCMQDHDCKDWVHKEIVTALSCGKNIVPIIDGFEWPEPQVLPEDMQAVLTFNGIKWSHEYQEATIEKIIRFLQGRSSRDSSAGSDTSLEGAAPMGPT

## COC(=O)c1ccc(NC(C)=O)cc1OC
[1]; at 10 µM
  nuclear beta-catenin stimulation: -0.5% (inactive)
[1]; stimulation, at 2 µM
  nuclear beta-catenin stimulation: -1.4%
[2]
  insulin secretion stimulation: -1.4% (inactive)
[3]
  viability decrease: 13.4% (inactive)
[4]
  tube area decrease: -3.1% (inactive)
[5]
  GLP1 secretion stimulation: -1.8% (inactive)
[6]
  inhibition of viability: 1.7% (inactive)
[7]
  viability decrease (inhibition): -18.6% (inactive)
[8]
  viability decrease (inhibition): -4.9% (inactive)

## N=C(N)c1ccc(OCCCCCOc2ccc(C(=N)N)cc2)cc1
[1]; at 10 µM
  nuclear beta-catenin stimulation: -0.7% (inactive)
[1]; stimulation, at 2 µM
  nuclear beta-catenin stimulation: 1.1%
[2]
  insulin secretion stimulation: 2.3% (inactive)
[3]
  viability decrease: 0.4% (inactive)
[4]
  tube area decrease: 43.4% (active)
[5]
  GLP1 secretion stimulation: -3.5% (inactive)
[6]
  inhibition of viability: 12.5% (inactive)
[7]
  viability decrease (inhibition): 60.9% (active)
[8]
  viability decrease (inhibition): 55.1% (active)
[9]
  inhibition: 12.1% (inactive)
[10]
  red/green cell ratio (normalised): 0.75 (inactive)
[10]; [16]
  normalised cell number: 1.05
[10]; [17]
  normalised cell number: 0.79
[11]; stronger effect = lower value, cell number ratio, induced over uninduced
  fold change: 0.873 (inactive) and 0.95 (inactive) and 1.08 (inactive)
[11]; measured here: relative caspase fold change +Dox/-Dox
  fold change: 1.42 and 0.678 and 1.37
[11]; measured here: total cells with miR-34 induction, stronger effect = lower value
  cell count: 4130 and 4260 and 6460
[11]; measured here: total cells without miR-34 induction
  cell count: 4730 and 4480 and 6000
[12]; [18]
  z-score: 6.07 (active) and -3.61 (inactive) and 2.69 (active)
[12]; [19]
  z-score: 6.42 and -2.57 and -1.21
[13]
  remaining NAD: 10 nM (inactive)

## CC(C)(C)C(=O)OCOC(=O)C1N2C(=O)CC2S(=O)(=O)C1(C)C (stereo not drawn)
[1]; at 10 µM
  nuclear beta-catenin stimulation: -1.1% (inactive)
[1]; stimulation, at 2 µM
  nuclear beta-catenin stimulation: 1%
[2]
  insulin secretion stimulation: 1.4% (inactive)
[3]
  viability decrease: 10.9% (inactive)
[4]
  tube area decrease: -21.6% (inactive)
[5]
  GLP1 secretion stimulation: -1.3% (inactive)
[6]
  inhibition of viability: -4.1% (inactive)
[7]
  viability decrease (inhibition): -22.3% (inactive)
[8]
  viability decrease (inhibition): 4% (inactive)

## CN(C)c1cc(NC(=O)CNC(C)(C)C)c(O)c2c1C[C@@H]1C[C@H]3[C@H](N(C)C)C(=O)C(C(N)=O)=C(O)[C@@]3(O)C(=O)C1=C2O
[1]; at 10 µM
  nuclear beta-catenin stimulation: -0.8% (inactive)
[1]; stimulation, at 2 µM
  nuclear beta-catenin stimulation: -1.4%
[2]
  insulin secretion stimulation: -0.5% (inactive)
[3]
  viability decrease: 70% (active)
[4]
  tube area decrease: -8.6% (inactive)
[5]
  GLP1 secretion stimulation: 3.4% (inactive)
[6]
  inhibition of viability: 59.6% (active)
[7]
  viability decrease (inhibition): 72% (active)
[8]
  viability decrease (inhibition): 58.1% (active)

## Clc1cccc(Cl)c1NC1=NCCN1
[1]; at 10 µM
  nuclear beta-catenin stimulation: 0.7% (inactive)
[1]; stimulation, at 2 µM
  nuclear beta-catenin stimulation: 0.7%
[2]
  insulin secretion stimulation: 1.9% (inactive)
[3]
  viability decrease: -10.4% (inactive)
[4]
  tube area decrease: -5.1% (inactive)
[5]
  GLP1 secretion stimulation: 1% (inactive)
[6]
  inhibition of viability: -0.6% (inactive)
[7]
  viability decrease (inhibition): -15.3% (inactive)
[8]
  viability decrease (inhibition): -4.9% (inactive)
[9]
  inhibition: 13.3% (inactive)
[14]
  mean signal: 231 (inactive)
[10]
  red/green cell ratio (normalised): 1.14 (inactive)
[10]; [16]
  normalised cell number: 1.33
[10]; [17]
  normalised cell number: 1.52
[12]; [18]
  z-score: -0.353 (inactive) and 0.0276 (inactive) and 0.719 (inactive)
[12]; [19]
  z-score: 0.516 and -0.377 and -0.412
[13]
  remaining NAD: 10 nM (inactive)
[15]
  luciferase signal: 64 AU (inactive)
F380Y
  log fold change Tl+ flux: 0.0065 (inactive)
F380Y/beta1
  log fold change Tl+ flux: 0.0554 (inactive)
F380Y/beta2Delta
  log fold change Tl+ flux: 0.0431 (inactive)

## CN1C(C(=O)Nc2ccccn2)=C(O)c2ccccc2S1(=O)=O
[1]; at 10 µM
  nuclear beta-catenin stimulation: 6.3% (inactive)
[1]; stimulation, at 2 µM
  nuclear beta-catenin stimulation: 0.5%
[2]
  insulin secretion stimulation: -2.9% (inactive)
[3]
  viability decrease: -12.7% (inactive)
[4]
  tube area decrease: 3.1% (inactive)
[5]
  GLP1 secretion stimulation: 1.4% (inactive)
[6]
  inhibition of viability: -10.9% (inactive)
[7]
  viability decrease (inhibition): 15.6% (inactive)
[8]
  viability decrease (inhibition): 12.8% (inactive)
[9]
  inhibition: 7.63% (inactive)
[14]
  mean signal: 261 (inactive)
[10]
  red/green cell ratio (normalised): 1.3 (inactive)
[10]; [16]
  normalised cell number: 0.96
[10]; [17]
  normalised cell number: 1.24
[12]; [18]
  z-score: -0.176 (inactive) and -0.255 (inactive) and -0.0452 (inactive)
[12]; [19]
  z-score: 0.725 and -0.177 and -0.896
[13]
  remaining NAD: 10 nM (inactive)
[15]
  luciferase signal: 56 AU (inactive)
F380Y
  log fold change Tl+ flux: 0.0868 (inactive)
F380Y/beta1
  log fold change Tl+ flux: 0.0287 (inactive)
F380Y/beta2Delta
  log fold change Tl+ flux: 0.0109 (inactive)

## Cc1coc2ccccc2c1=O
[1]; at 10 µM
  nuclear beta-catenin stimulation: 1.5% (inactive)
[1]; stimulation, at 2 µM
  nuclear beta-catenin stimulation: 2.3%
[2]
  insulin secretion stimulation: -2.4% (inactive)
[3]
  viability decrease: 2.8% (inactive)
[4]
  tube area decrease: 13.7% (inactive)
[5]
  GLP1 secretion stimulation: 3.1% (inactive)
[6]
  inhibition of viability: -12.2% (inactive)
[7]
  viability decrease (inhibition): 24.7% (inactive)
[8]
  viability decrease (inhibition): -7.5% (inactive)
[9]
  inhibition: 1.24% (inactive)

## CC[C@H](C)C(=O)O[C@H]1C[C@@H](C)C=C2C=C[C@H](C)[C@H](CC[C@@H]3C[C@@H](O)CC(=O)O3)[C@H]21
[1]; at 10 µM
  nuclear beta-catenin stimulation: 13.1% (inactive)
[1]; stimulation, at 2 µM
  nuclear beta-catenin stimulation: 4.2%
[2]
  insulin secretion stimulation: 6.6% (inactive)
[3]
  viability decrease: 69.3% (active)
[4]
  tube area decrease: 95.5% (active)
[5]
  GLP1 secretion stimulation: 25% (active)
[6]
  inhibition of viability: 56.9% (active)
[7]
  viability decrease (inhibition): 87% (active)
[8]
  viability decrease (inhibition): 36.2% (inactive)
[9]
  inhibition: -1.21% (inactive)
[14]
  mean signal: 253 (inactive)
[10]
  red/green cell ratio (normalised): 0.98 (inactive)
[10]; [16]
  normalised cell number: 1.39
[10]; [17]
  normalised cell number: 1.37
[12]; [18]
  z-score: -0.236 and -1.19 (inactive)
[12]; [19]
  z-score: 2.23 and -0.0427
[13]
  remaining NAD: 10 nM (inactive)
[15]
  luciferase signal: 60 AU (inactive)
F380Y
  log fold change Tl+ flux: 0.184 (active)
F380Y/beta1
  log fold change Tl+ flux: 0.00194 (inactive)
F380Y/beta2Delta
  log fold change Tl+ flux: 0.0899 (active)

## CCN(CC)CCCC(C)Nc1ccnc2cc(Cl)ccc12 (stereo not drawn)
[1]; at 10 µM
  nuclear beta-catenin stimulation: 1.4% (inactive)
[1]; stimulation, at 2 µM
  nuclear beta-catenin stimulation: -0.7%
[2]
  insulin secretion stimulation: 11.2% (inactive)
[3]
  viability decrease: -10.8% (inactive)
[4]
  tube area decrease: 23% (inactive)
[5]
  GLP1 secretion stimulation: 6.3% (inactive)
[6]
  inhibition of viability: 19.9% (inactive)
[7]
  viability decrease (inhibition): 31.4% (inactive)
[8]
  viability decrease (inhibition): 5.6% (inactive)
[9]
  inhibition: 7.49% (inactive)
[10]
  red/green cell ratio (normalised): 1.21 (inactive)
[10]; [16]
  normalised cell number: 0.99
[10]; [17]
  normalised cell number: 1.2
[12]; [18]
  z-score: 0.423 (inactive) and -0.395 (inactive)
[12]; [19]
  z-score: 0.725 and -1.28
[13]
  remaining NAD: 10 nM (inactive)
[15]
  luciferase signal: 40 AU (inactive)

## Cc1noc(NS(=O)(=O)c2ccc(N)cc2)c1C
[1]; at 10 µM
  nuclear beta-catenin stimulation: 0.8% (inactive)
[1]; stimulation, at 2 µM
  nuclear beta-catenin stimulation: 0.7%
[2]
  insulin secretion stimulation: -1.5% (inactive)
[3]
  viability decrease: -14.5% (inactive)
[4]
  tube area decrease: 8.7% (inactive)
[5]
  GLP1 secretion stimulation: 0.1% (inactive)
[6]
  inhibition of viability: 0.13% (inactive)
[7]
  viability decrease (inhibition): -27% (inactive)
[8]
  viability decrease (inhibition): -5.7% (inactive)
[9]
  inhibition: -15.2% (inactive)
[14]
  mean signal: 256 (inactive)
[10]
  red/green cell ratio (normalised): 1.68 (inactive)
[10]; [16]
  normalised cell number: 0.73
[10]; [17]
  normalised cell number: 1.22
[12]; [18]
  z-score: -0.0643 (inactive) and 0.19 (inactive)
[12]; [19]
  z-score: -0.11 and -0.107
[13]
  remaining NAD: 10 nM (inactive)
[15]
  luciferase signal: 100 AU (inactive)
F380Y
  log fold change Tl+ flux: 0.00425 (inactive)
F380Y/beta1
  log fold change Tl+ flux: -0.0556 (inactive)
F380Y/beta2Delta
  log fold change Tl+ flux: 0.028 (inactive)
